Experimental data taken from PubChem BioAssay (NCATS).
Records with an inconclusive call do not appear. Values without a mark were called inactive. Calls of active or inactive are those of the source. Calls come from the whole dose curve; as a rule, active = well fitted inhibition curve with a large enough effect; inconclusive = small, poorly fitted or top-dose-only effect; inactive = flat fitted curve, though single readings scatter.

Columns and labels:
CRL-7250 = normal cell line; test: Cytotoxic Profiling of Annotated Libraries Using Quantitative High-Throughput Screening (AID 1296008); conditions: Five cell lines viability, CellTiter-Glo ATP luminescence, 48-72 h; max response: hits give low values; note: nearly all actives have a fitted effect of over 60% in size
Summary of the method: (§1)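 Cytotoxicity was measured as CellTiter-Glo ATP luminescence, read after 10 min at room temperature. Compound treatment of the cells lasted 48 or 72 hr at 37 degrees Celsius in a qHTS format.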

HEK293 = test: as above; conditions: Five cell lines viability, CellTiter-Glo ATP luminescence, 48-72 h; max response: hits give low values
Summary of the method: as §1
% is set by controls: 0 for no effect and ±100 for the full control effect; potency is the fitted concentration of half-maximal effect.

COc1ccc(F)cc1-c1cc(NC(=O)[C@@H]2CCCNC2)ncc1Cl
Potency (CRL-7250): 291 nM (active)
Potency (HEK293): 259 nM (active)

CC(=O)O[C@H]1[C@H](O[C@H]2[C@@H]3C=CO[C@@H](O[C@@H]4O[C@H](CO)[C@@H](O)[C@H](O)[C@H]4O)[C@@H]3[C@@]3(CO)O[C@@H]23)O[C@@H](C)[C@H](OC(=O)/C=C/c2ccccc2)[C@H]1OC(=O)/C=C/c1ccccc1
max response (CRL-7250): -1.73%
max response (HEK293): -0.402%

O=S(=O)(NC1CCC(c2cc(F)ccc2F)(S(=O)(=O)c2ccc(Cl)cc2)CC1)C(F)(F)F (stereo not given)
outcome (CRL-7250): inactive
max response (HEK293): -4.12%

CC(C)c1c2cc(-c3ccnc(NC4CCC(NC5CCOCC5)CC4)n3)ccc2nn1C (stereo not given)
Potency (CRL-7250): 580 nM (active)
Potency (HEK293): 130 nM (active)

O=C(NCc1ccccn1)Nc1nnc(-c2ccco2)o1
max response (CRL-7250): 0.451%
max response (HEK293): -0.62%

O=C(O)c1cccc(S(=O)(=O)N2CCc3ccccc3C2)c1
max response (CRL-7250): 0.0752%
max response (HEK293): -4.38%

CC(=O)N[C@@H](C(=O)O[C@H]1CCC(C)(C)[C@@H]2CCC3=C(COC3=O)[C@@]12C)C(C)C
max response (CRL-7250): -2.03%
max response (HEK293): 1.75%

CCOC(=O)c1cc(C#N)c(N2CCC(C(=O)NS(=O)(=O)Cc3ccccc3)CC2)nc1C
outcome (CRL-7250): inactive
max response (HEK293): -0.212%

CC/C=C\CCO[C@@H]1O[C@H](CO)[C@@H](O)[C@H](O)[C@H]1O
max response (CRL-7250): -3.17%
max response (HEK293): 0.0515%

COC(=O)c1ccccc1O[C@@H]1O[C@H](CO)[C@@H](O)[C@H](O)[C@H]1O[C@@H]1O[C@@H](C)[C@H](O)[C@@H](O)[C@H]1O
outcome (CRL-7250): inactive
max response (HEK293): 3.36%

C/C=C1\[C@H](O[C@@H]2O[C@H](CO)[C@@H](O)[C@H](O)[C@H]2O)OC=C(C(=O)OC)[C@H]1CC(=O)O
max response (CRL-7250): -9.39%
max response (HEK293): 3.99%

COc1cc([C@H]2c3cc(O)c(OC)cc3C[C@@H](CO[C@@H]3O[C@H](CO)[C@@H](O)[C@H](O)[C@H]3O)[C@@H]2CO)ccc1O
max response (CRL-7250): -6.95%
max response (HEK293): -2.47%

CC(=O)c1c(O)cc(O[C@@H]2O[C@H](CO)[C@@H](O)[C@H](O)[C@H]2O)cc1O
max response (CRL-7250): -2.16%
max response (HEK293): 1.76%

OC[C@H]1O[C@@H](Oc2ccccc2)[C@H](O)[C@@H](O)[C@@H]1O
outcome (CRL-7250): inactive
max response (HEK293): 0.0932%

NC1CCCCN(c2c(F)cc3c(=O)c(C(=O)O)cn(C4CC4)c3c2Cl)C1 (stereo not given)
max response (CRL-7250): 3.42%
max response (HEK293): -12.1%

CNC(=S)NS(=O)(=O)c1cc(CCNC(=O)c2cc(Cl)ccc2OC)ccc1OC
max response (CRL-7250): 3.39%
max response (HEK293): 0.225%

O=C(O)c1cc(-c2c(-c3ccccc3)nn3ccccc23)n[nH]c1=O
outcome (CRL-7250): inactive
max response (HEK293): -2.65%

COc1ccc(Cl)c(Nc2nc3ccccc3nc2NS(=O)(=O)c2cccc(NC(=O)C(C)(C)N)c2)c1
max response (CRL-7250): -18.5%
max response (HEK293): -13.5%

c1cc(Nc2cc(C3CC3)[nH]n2)nc(Nc2ccc3nc[nH]c3c2)n1
Potency (CRL-7250): 820 nM (active)
Potency (HEK293): 1160 nM (active)

C=C(C)C1CCC2(C(=O)O[C@@H]3O[C@H](CO[C@@H]4O[C@H](CO)[C@@H](O)[C@H](O)[C@H]4O)[C@@H](O)[C@H](O[C@@H]4O[C@@H](C)[C@H](O)[C@@H](O)[C@H]4O)[C@H]3O)CCC3(C(=O)O)C(CCC4C5(C)CCC(O)C(C)(C)C5CCC43C)C12 (stereo not given in full)
outcome (CRL-7250): inactive
outcome (HEK293): inactive

CC1=C(CCC(C)CC(=O)O)[C@@]2(C)CCCC(C)(C)C2CC1=O (stereo not given in full)
max response (CRL-7250): 3.13%
max response (HEK293): 0.185%

CC(C)CNCc1ccc(-c2ccccc2S(=O)(=O)N2CCCC2)cc1
max response (CRL-7250): 1.47%
max response (HEK293): -19.2%

C/C=C1\[C@H](OC2OC(COC3OC(CO)C(O)C(O)C3O)C(O)C(O)C2O)OC=C(C(=O)OC)[C@H]1CC(=O)OCCc1ccc(O)cc1 (stereo not given in full)
max response (CRL-7250): -3.04%
max response (HEK293): -70.9%

CC12CCC3c4ccc(OC5OC(C(=O)O)C(O)C(O)C5O)cc4CCC3C1CCC2O (stereo not given)
outcome (CRL-7250): inactive
max response (HEK293): 3.31%

CC(C)CC(=O)O[C@@H]1OC=C(CO[C@@H]2O[C@H](CO)[C@@H](O)[C@H](O)[C@H]2O)[C@H]2[C@@H]3O[C@H]3[C@@](O)(CO)[C@@H]12
max response (CRL-7250): -0.109%
max response (HEK293): -8.14%
